In all, about 39,000 sequences were measured (“fluorescence intensity (a.u.)”: median about 4,300, highest 2% from about 39,000 on). The list comes from a sample in which the highest values are over-represented; it also holds similar and randomly drawn sequences.
target: T1, OsSMF1 (Oryza sativa, UniProt Q6ZLB0 1-436); test: protein-binding microarray (RPBM); PBS, 2% BSA, 51.3 ng/ul salmon testes DNA, 50 uM zinc acetate, 200 nM TF, 25 C, 1 h; high values mean tight binding; conditions: protein: recombinant; tags: N-terminal polyhistidine and DsRed monomer fusion (pET32a); chain copies: 2; label: CyDye5-dUTP incorporated in the synthesized complementary strand; 3' TTTTT single-stranded linker to array surface; dsDNA, one strand shown
T1 sequence: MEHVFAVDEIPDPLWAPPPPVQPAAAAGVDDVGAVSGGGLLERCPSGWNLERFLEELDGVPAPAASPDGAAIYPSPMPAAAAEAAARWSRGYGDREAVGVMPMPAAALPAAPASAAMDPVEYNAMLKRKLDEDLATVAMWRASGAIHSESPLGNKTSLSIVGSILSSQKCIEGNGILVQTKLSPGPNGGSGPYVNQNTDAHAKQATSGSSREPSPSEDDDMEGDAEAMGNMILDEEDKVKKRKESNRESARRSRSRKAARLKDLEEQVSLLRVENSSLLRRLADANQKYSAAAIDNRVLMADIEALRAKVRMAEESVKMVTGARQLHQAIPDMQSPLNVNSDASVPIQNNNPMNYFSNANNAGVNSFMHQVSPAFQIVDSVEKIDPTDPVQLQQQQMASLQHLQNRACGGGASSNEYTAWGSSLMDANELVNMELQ
How it was run: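 Binding signal is defined as the fluorescence intensity of each feature in arbitrary units, read on an Axon 4000B scanner. Transcription factors with N-terminal polyhistidine and DsRed fusions came from E. coli BL21-CodonPlus and were purified on Ni–NTA. They were incubated at 200 nM for 1 h at 25 °C on a custom Agilent array that had been made double-stranded with Cy5-dUTP, with 50 µM zinc acetate present, and the array was washed.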

Sequence	binding signal
TGTGGTGGCGAGCGGCACGGAGGCGGGGCGGTGGAGGGAGCGGAGTCACCTAGTGCAG	3980 fluorescence intensity (a.u.)
GGGGAGAGGGAGGAGGAGGAGGAGAGTGGCTACTAGTACTCGGAGTCACCTAGTGCAG	3380 fluorescence intensity (a.u.)
ACTTTGTACTAGTTTTCATATTATGTCATTCTTTAACCATCGGAGTCACCTAGTGCAG	3650 fluorescence intensity (a.u.)
AAGCTTTGCATTTGGGCGCTGGGCATGTCAGCGTCCGGTTCGGAGTCACCTAGTGCAG	4440 fluorescence intensity (a.u.)
TCCCAAACCCCGCGCCGCCTCTTACCGCTTCGCGTCAGCTCGGAGTCACCTAGTGCAG	63900 fluorescence intensity (a.u.)
ATTTCTAATGCCACGTTAACGCCACGTGGAAAGAAGACCGCGGAGTCACCTAGTGCAG	17900 fluorescence intensity (a.u.)
CACCCGCCATCGTGGCGGACATTCCAGTATAGGTACGGCACGGAGTCACCTAGTGCAG	6150 fluorescence intensity (a.u.)
ATTCCAATTCCAGCTCAATGCTGCACGGAATCTCCTCTTCCGGAGTCACCTAGTGCAG	4140 fluorescence intensity (a.u.)
ACTTATGATATGAAACGGAGAGAGTAGTAGATAAGATTTTCGGAGTCACCTAGTGCAG	28400 fluorescence intensity (a.u.)
ATGTGATGCATGATGATTAGATATGCTTGCATGTTAATTTCGGAGTCACCTAGTGCAG	3160 fluorescence intensity (a.u.)
ACACTGCCACGTCAGCGCCACGTTAGCAAAACCGTCCTCCCGGAGTCACCTAGTGCAG	35500 fluorescence intensity (a.u.)
TCCGTGCTACAGCTAGCTACAGATATGTAGTCCGTCATTCCGGAGTCACCTAGTGCAG	45200 fluorescence intensity (a.u.)
TACTTTATATAGATGTTCAAACATTCGATATGACATGCTGCGGAGTCACCTAGTGCAG	45300 fluorescence intensity (a.u.)
CGTACGGATATGCCCACGTGGCGAAGTCCCACGACGCCACCGGAGTCACCTAGTGCAG	9930 fluorescence intensity (a.u.)
TTCTTCTTGGTGGTGGTGGGGCCTGGAAACTATGTGACTTCGGAGTCACCTAGTGCAG	4270 fluorescence intensity (a.u.)
ATAATAAACTGAGAGGAGGATAGTAATATGTACTTAGTAACGGAGTCACCTAGTGCAG	48400 fluorescence intensity (a.u.)
GTGGGCTTAGACGGCCCAGTCATGACCCTTTCATTTCGTGCGGAGTCACCTAGTGCAG	3440 fluorescence intensity (a.u.)
GGGCGCACCTACAGCACCAAGTGTAACCAGAGCTTACACACGGAGTCACCTAGTGCAG	3420 fluorescence intensity (a.u.)
CACCACCCTAAATGGAATAAGAAAATTCTTATTTGTGAATCGGAGTCACCTAGTGCAG	3440 fluorescence intensity (a.u.)
CGCGGCAGATCCGCTGGTTGTGGCGGCGTCAGCGGTAGCCCGGAGTCACCTAGTGCAG	4030 fluorescence intensity (a.u.)
AGGGATTATGTGTGTGTAAGATATTTGTGACTAGTTTATTCGGAGTCACCTAGTGCAG	3630 fluorescence intensity (a.u.)

Sequence	binding signal
CCGACAAAAGATGGTTTCTCCATCAGTGAAGACACAATGTCGGAGTCACCTAGTGCAG	19500 fluorescence intensity (a.u.)
CTCCTCACACATTCCCACGCACACATTTCCCCATGCACATCGGAGTCACCTAGTGCAG	3180 fluorescence intensity (a.u.)
AGCTTCAGGAGTTCTTGTCACGTCTCGAGGAAGAGAGGCTCGGAGTCACCTAGTGCAG	3740 fluorescence intensity (a.u.)
AGCAAGCAAAGCCGAAGAATTGTTACACGGCCAAAGTGGACGGAGTCACCTAGTGCAG	41200 fluorescence intensity (a.u.)
ACATCATCGGCTACGTCAGGTCCAGCGCCGCCGCCAAGGCCGGAGTCACCTAGTGCAG	6640 fluorescence intensity (a.u.)
CCGAGCCACGTCGCGCCGCCGCCGCTGCTGTGCCGCCGCGCGGAGTCACCTAGTGCAG	5650 fluorescence intensity (a.u.)
GCCACGTAGGTGCCATGTGGCACCACGTCAGCAAAATTGCCGGAGTCACCTAGTGCAG	49100 fluorescence intensity (a.u.)
ATTTACTGCCTATTCGTGAGTTGGTCCTCCTGACTCTGACCGGAGTCACCTAGTGCAG	3750 fluorescence intensity (a.u.)
GTCAGGTGGCGGCGGCGGCGGTGGTGGCGGTGGAGGTGGACGGAGTCACCTAGTGCAG	5570 fluorescence intensity (a.u.)
GCGAGCGGCCAACTGGGAAGGCGGTGGTGAGGACATCGTGCGGAGTCACCTAGTGCAG	5400 fluorescence intensity (a.u.)
ATTTGGGCGGCAAGCTGACGTGGCACACGGCGTCATGACTCGGAGTCACCTAGTGCAG	18100 fluorescence intensity (a.u.)
TATGACATCGGCTCAAAGATAAATGATATGTCATCGGCATCGGAGTCACCTAGTGCAG	3540 fluorescence intensity (a.u.)
GCCCAGCGTGCACGGCGCGACGGACTCGCGCGGCACTAGCCGGAGTCACCTAGTGCAG	5790 fluorescence intensity (a.u.)
GAATAGCTGCTTGTTAACTAGGGATTAGAGGTGGGGTTTTCGGAGTCACCTAGTGCAG	17400 fluorescence intensity (a.u.)
GATGGGCTTGTGCTGACATCATCTATACGTGCTTTGCTCCCGGAGTCACCTAGTGCAG	14500 fluorescence intensity (a.u.)
CATCTCCATTCTTTCATCCTCATCTCTAATGGAGAATTTCCGGAGTCACCTAGTGCAG	3920 fluorescence intensity (a.u.)
CACTCCGGCGTGACGGAGCCCTTCCCCGATGTGATGCCTACGGAGTCACCTAGTGCAG	32600 fluorescence intensity (a.u.)
CATAGATTAATATGAAATATATAACTCCACAAATATGCAACGGAGTCACCTAGTGCAG	3500 fluorescence intensity (a.u.)
AGGCTCCCCTGAGTCGTGACGTGCACTCGAAAGTCGAAAGCGGAGTCACCTAGTGCAG	41100 fluorescence intensity (a.u.)
AGAAGCGCGCCGAGGAGGCCCGCTCGTTCAACCGCGCCGCCGGAGTCACCTAGTGCAG	65500 fluorescence intensity (a.u.)
GAAAGGGATGGCTCACTTGAAACGTACTGCTCCCTGCCCCCGGAGTCACCTAGTGCAG	3160 fluorescence intensity (a.u.)

Sequence	binding signal
AATTCCTCTCTCTCTCTCCCCTCCCATGGCGTCACTGTCGCGGAGTCACCTAGTGCAG	6120 fluorescence intensity (a.u.)
TAGTAGATAGCTTTGCTCTCTCTCTTCATTTAATATATTCCGGAGTCACCTAGTGCAG	4540 fluorescence intensity (a.u.)
AGCGTCGCGCCGCGCCACGCCACGCCACGCCACCCCACCACGGAGTCACCTAGTGCAG	5830 fluorescence intensity (a.u.)
CTGCTCCTAGTCACACTTGACAGTTCAGCTTCAGCTCCTCCGGAGTCACCTAGTGCAG	6360 fluorescence intensity (a.u.)
GTTCCATTGGTTTGTAATAATGAAGCCTGCCTAGTGCTTTCGGAGTCACCTAGTGCAG	32100 fluorescence intensity (a.u.)
TACTGTAGCACCACATTGTCAATCATGGCGCAATTATGCTCGGAGTCACCTAGTGCAG	12900 fluorescence intensity (a.u.)
TCTTCATGTAGTCAGCATACATCTGTCACAGCCACAGACACGGAGTCACCTAGTGCAG	4480 fluorescence intensity (a.u.)
TCGGCCGTCGGATCGCGCGCGAAACGCTGTGATGTGCTGGCGGAGTCACCTAGTGCAG	4480 fluorescence intensity (a.u.)
TGAAATACTTACAAGTCGATCGAACAACACCTGTCATCATCGGAGTCACCTAGTGCAG	4160 fluorescence intensity (a.u.)
GTCACCTAAGTGCCATGTCAACGCCACGTGGAAAGAAGACCGGAGTCACCTAGTGCAG	25100 fluorescence intensity (a.u.)
ACTGACATCGAGGCCCCACGTGTCAGTGACCCAGTTCTTTCGGAGTCACCTAGTGCAG	13400 fluorescence intensity (a.u.)
AGAAGACAACAGTGAGGAACTGAGGACACGTGTACTTGGACGGAGTCACCTAGTGCAG	12600 fluorescence intensity (a.u.)
GGTCCCGTCAGGGAAGGACCCCACGTCCTCGGTTCCATTCCGGAGTCACCTAGTGCAG	3910 fluorescence intensity (a.u.)
CGAGTGCCACGCGTGCGCCCACCGCCACGTCACCGATCCCCGGAGTCACCTAGTGCAG	53800 fluorescence intensity (a.u.)
GCGAAGAACGCTTGCACTTGTGTGCAGCGACGCGCGAATTCGGAGTCACCTAGTGCAG	4440 fluorescence intensity (a.u.)
CAGTCAGTCAGTAGGTTCCCAGAATTTTCTCCCTGCAAACCGGAGTCACCTAGTGCAG	50200 fluorescence intensity (a.u.)
ATCTTAAGCTCCTCATTTCATCTATGATTGGCTTGCTTTACGGAGTCACCTAGTGCAG	3180 fluorescence intensity (a.u.)
TGTCCCCGCGCATCCGCGGACGTGGCTGGGCAACTGCTCGCGGAGTCACCTAGTGCAG	8030 fluorescence intensity (a.u.)
GTGTGCTCTTGCATACATACTTGGGCTTATCTAGCTGCGTCGGAGTCACCTAGTGCAG	5510 fluorescence intensity (a.u.)
CTATTGTATGAATTGGCTATAGATGATTTGGAGGCAGTAGCGGAGTCACCTAGTGCAG	3800 fluorescence intensity (a.u.)
CGAACCGATGGTTGTGATTGTACGTGTCTACCTGATACGTCGGAGTCACCTAGTGCAG	5940 fluorescence intensity (a.u.)

Sequence	binding signal
TCGCCCGCACGTGGCCCTCCTCTCCTCCCTCCCACCTCGTCGGAGTCACCTAGTGCAG	3380 fluorescence intensity (a.u.)
AGTGCTTTATCACACAGAATCAATACCCAAGAAGCATATGCGGAGTCACCTAGTGCAG	41000 fluorescence intensity (a.u.)
ATTCTAATGACACCTAAGTGCCACGTCAACGCCACGTGGACGGAGTCACCTAGTGCAG	45100 fluorescence intensity (a.u.)
CCAAACTAAGAGTGTTCAAGGGGAGGGGAAAAGAGAAGATCGGAGTCACCTAGTGCAG	3660 fluorescence intensity (a.u.)
CCGCGCCGTCCCTCCTGACGCGGCGTCTCGCCGCCGCCGCCGGAGTCACCTAGTGCAG	3780 fluorescence intensity (a.u.)
CATTTATAACTTTGCTGTGTTTCACTGATGCAGGTTTTATCGGAGTCACCTAGTGCAG	3490 fluorescence intensity (a.u.)
ATGAACATATTTCAATCGTTCAGTACCTTCAAGCCACAGGCGGAGTCACCTAGTGCAG	39800 fluorescence intensity (a.u.)
GGATCCCATTAACACGTGTCACCGTGGCATGCCACGTCATCGGAGTCACCTAGTGCAG	51400 fluorescence intensity (a.u.)
TCCACCCCACGTCCTCCTCCTCCCCAGCAGTCCCACCCGCCGGAGTCACCTAGTGCAG	3570 fluorescence intensity (a.u.)
GCCGGCGACGCTGCCGCCGTCACCACTACCGCTGCCGCGGCGGAGTCACCTAGTGCAG	4140 fluorescence intensity (a.u.)
ACGATATGACGGAAAAGTTGGAAGTTTGTGTGTAGAAAAGCGGAGTCACCTAGTGCAG	3140 fluorescence intensity (a.u.)
TCAATAGAAAATAAACTGATTCATGTTAAAACCTTCACACCGGAGTCACCTAGTGCAG	46600 fluorescence intensity (a.u.)
TAGGCCCACACCTAGTCAGCTCAATCGAAATACAACCCACCGGAGTCACCTAGTGCAG	3450 fluorescence intensity (a.u.)
GCCTTTCTCTCCACCGCGATTTCTATATATAAAACGCCCCCGGAGTCACCTAGTGCAG	9620 fluorescence intensity (a.u.)
TTTGCTCGTTGGCAGCGGCCAGCAGGCACGTGTAACGGCGCGGAGTCACCTAGTGCAG	4190 fluorescence intensity (a.u.)
TGCGATTGATTCGGTATTAGAGCCTGCATACGTGTCATCTCGGAGTCACCTAGTGCAG	22100 fluorescence intensity (a.u.)
GCGTGGTGCGTATCGTGCTCATCGCATCGGCCTCCGTATACGGAGTCACCTAGTGCAG	40000 fluorescence intensity (a.u.)
GGCGGTGCTGGTGGAGGCGGTGGTCTCGGAGGTGGAGCAGCGGAGTCACCTAGTGCAG	46000 fluorescence intensity (a.u.)
AGCCCGGCCCACCACGGGGTTTCCCTCTTCTCTAGGCCCGCGGAGTCACCTAGTGCAG	50600 fluorescence intensity (a.u.)
GCAGGGCAGGCTGACAGCTCATCTTCTCAGAGGATCCGATCGGAGTCACCTAGTGCAG	5100 fluorescence intensity (a.u.)
CAACTTTGGAAGAACTAAACACAGCATATGACAGTGCAGTCGGAGTCACCTAGTGCAG	4130 fluorescence intensity (a.u.)
